Structures can show the parent of a compound that is named as a salt. ± gives the standard deviation of the averaged measurements.

For the first assay, the system named is E. coli TESEC Mtb Alr. Description: growth (OD600 after 10 h); higher = more growth (less inhibition). Conditions: arabinose 1000 nM; compound 0.1 mM; raw OD600 reference: median of DMSO wells 0.294, cell-free background 0.041. As for the experimental part:
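TESEC Mtb Alr E. coli, or the Alr+ wild-type control, in 384-well plates with Prestwick library compounds at 0.1 mM and 1% DMSO, across arabinose induction levels of 1E3 to 1E7 nM. Growth is read as OD600 after 10 h at 37 °C in triplicate biological replicates.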
The molecule `CCCC[N+]1(C)[C@@H]2CC(OC(=O)[C@H](CO)c3ccccc3)C[C@H]1[C@@H]1O[C@@H]12` (some centres not stated) [Butylscopolammonium (n-) bromide] registered a growth of 0.296 ± 0.012. The same measure, in the same setting: then `O=P1(NCCCl)OCCCN1CCCl` (configuration not stated) [Ifosfamide], with 0.301 ± 0.027; and `CCN(C(C)=O)c1cccc(-c2ccnc3c(C#N)cnn23)c1` [Zaleplon], with 0.259 ± 0.0063; and `C[C@]12CCC(=O)C=C1CC[C@@H]1[C@@H]2C(=O)C[C@]2(C)C(=O)CC[C@@H]12` [Adrenosterone], with 0.273 ± 0.015. For `CN1CCN(C(=O)OC2c3nccnc3C(=O)N2c2ccc(Cl)cn2)CC1` (configuration not stated) [Zopiclone], the growth stood at 0.284 ± 0.0071. On the same count and under the same terms, then `O=C(O)CCCc1ccc(N(CCCl)CCCl)cc1` [Chlorambucil], with 0.296 ± 0.0033; and `CCC1(C)CC(=O)NC(=O)C1` [Bemegride], with 0.299 ± 0.023; and `CCCCCC[C@H]1C(=O)O[C@H](C)[C@H](NC(=O)c2cccc(NC=O)c2O)C(=O)O[C@@H](C)[C@@H]1OC(=O)CC(C)C` [Antimycin A], with 0.203 ± 0.018. `CC(=O)OCC1=C(C(=O)O)N2C(=O)[C@@H](N)[C@H]2SC1` [Cephalosporanic acid, 7-amino] showed a growth of 0.295 ± 0.011. Still for that read-out and setting: as for `CC(N)C(O)c1ccccc1` (configuration not stated) [Phenylpropanolamine hydrochloride], the figure is 0.298 ± 0.0047; as for `C[C@]12Cc3c[nH]nc3C[C@@H]1CC[C@@H]1[C@@H]2CC[C@@]2(C)[C@H]1CC[C@]2(C)O` [Stanozolol], 0.256 ± 0.0051. The same measure, in the same setting: then `NC(=O)CN1CCCC1=O` [Piracetam], with 0.299 ± 0.0073. In turn, `O=P1(N(CCCl)CCCl)NCCCO1` (configuration not stated) [Cyclophosphamide] returned a growth of 0.271 ± 0.011.

Staying with this assay, now noted: arabinose 10000 nM; compound 0.1 mM; raw OD600 reference: median of DMSO wells 0.264, cell-free background 0.041.
As for `CC(C)(C)NCC(O)c1ccccc1Cl` (configuration not stated) [Tulobuterol], the growth is 0.273 ± 0.0098. Still for that read-out and setting: as for `Clc1ccc(C(OCCN2CCCCC2)c2ccccc2)cc1` (configuration not stated) [Cloperastine hydrochloride], the figure is 0.2462 ± 0.0014; as for `CN(C)C(=O)Oc1cc(OC(=O)N(C)C)cc(C(O)CNC(C)(C)C)c1` (configuration not stated) [Bambuterol hydrochloride], 0.273 ± 0.0062. For `C[C@@H]1C[C@@H]([C@H](O)CC2CC(=O)NC(=O)C2)C(=O)[C@@H](C)C1` [Cycloheximide], the growth was 0.268 ± 0.006.

With `CC(Cc1ccc(O)cc1)NCC(O)c1cc(O)cc(O)c1` (configuration not stated) [Fenoterol hydrobromide], the growth was 0.266 ± 0.0076. The same measure, in the same setting: as for `COc1ccc(CCN)cc1OC` [Homoveratrylamine], the figure is 0.281 ± 0.011; as for `C(#CCN1CCCC1)CN1CCCC1` [Tremorine dihydrochloride], 0.27 ± 0.005; as for `O=C1CC[C@@]2(O)[C@H]3Cc4ccc(O)c5c4[C@@]2(CCN3CC2CC2)[C@H]1O5` [Naltrexone hydrochloride dihydrate], 0.2685 ± 0.0019. The same measure, in the same setting: then `C[N+]1(C)CCCC(OC(=O)C(O)(c2ccccc2)c2ccccc2)C1` (configuration not stated) [Mepenzolate bromide], with 0.258 ± 0.0015. On the same count and under the same terms, then `C1CCc2nnnn2CC1` [Pentylenetetrazole], with 0.275 ± 0.0089. `CC(=O)NC1CCSC1=O` (racemic) [N-Acetyl-DL-homocysteine Thiolactone] came in with a growth of 0.2598 ± 0.0021. On to `CNC(C)(C)Cc1ccccc1` [Mephentermine hemisulfate], for which the growth was determined as 0.274 ± 0.0032.

Turning to `N[C@@H]1C[C@H]1c1ccccc1` [Tranylcypromine hydrochloride], the growth came to 0.28 ± 0.0083.

Molecule `CC(NC(C)(C)C)C(=O)c1cccc(Cl)c1` (configuration not stated) [Bupropion hydrochloride] came in with a growth of 0.257 ± 0.0069.

Take `CCC(=O)O[C@@](Cc1ccccc1)(c1ccccc1)[C@@H](C)CN(C)C` [Levopropoxyphene napsylate]: the growth stood at 0.283 ± 0.012.

Turning to `COP(=O)(OC)C(O)C(Cl)(Cl)Cl` (configuration not stated) [Trichlorfon], the growth came to 0.248 ± 0.0076. In turn, `CCN[C@@H](C)Cc1cccc(C(F)(F)F)c1` [Dexfenfluramine hydrochloride] registered a growth of 0.261 ± 0.0059. On the same count and under the same terms, as for `CN1C(=O)CCS(=O)(=O)C1c1ccc(Cl)cc1` (configuration not stated) [Chlormezanone], the figure is 0.256 ± 0.0031; as for `O=c1c2ccccc2[se]n1-c1ccccc1` [Ebselen], 0.261 ± 0.0064; as for `C[C@@H]1CN([C@H]2CC[C@](C#N)(c3ccc(F)cc3)CC2)CC[C@]1(C(=O)O)c1ccccc1` [Levocabastine hydrochloride], 0.271 ± 0.017. The molecule `C[N+]12CCC(CC1)C(OC(=O)C(O)(c1ccccc1)c1ccccc1)C2` (configuration not stated) [Clidinium bromide] showed a growth of 0.273 ± 0.0033. In turn, `C[C@]12CCC(=O)C(O)=C1CC[C@@H]1[C@@H]2CC[C@]2(C)C(=O)CC[C@@H]12` [Formestane] showed a growth of 0.228 ± 0.014. The same measure, in the same setting: then `NCCCNCCSP(=O)(O)O` [Amifostine], with 0.273 ± 0.0058; and `CC(C)(N)Cc1ccccc1` [Phentermine hydrochloride], with 0.273 ± 0.0063; and `CN[C@@H]1C[C@@H](c2ccc(Cl)c(Cl)c2)c2ccccc21` [Indatraline hydrochloride], with 0.0413 ± 0.00055. For `C[C@@H]1CC[C@H]2[C@@H](C)C(=O)O[C@@H]3O[C@@]4(C)CC[C@@H]1[C@]32OO4` [Artemisinin], the growth is 0.194 ± 0.0057. The same measure, in the same setting: as for `CCCC[N+]1(C)[C@@H]2CC(OC(=O)[C@H](CO)c3ccccc3)C[C@H]1[C@@H]1O[C@@H]12` (some centres not stated) [Butylscopolammonium (n-) bromide], the figure is 0.2707 ± 0.0023; as for `O=P1(NCCCl)OCCCN1CCCl` (configuration not stated) [Ifosfamide], 0.2741 ± 0.0022. With `CCN(C(C)=O)c1cccc(-c2ccnc3c(C#N)cnn23)c1` [Zaleplon], the growth is 0.238 ± 0.004. Same read-out and setting: as for `C[C@]12CCC(=O)C=C1CC[C@@H]1[C@@H]2C(=O)C[C@]2(C)C(=O)CC[C@@H]12` [Adrenosterone], the figure is 0.245 ± 0.0058; as for `CN1CCN(C(=O)OC2c3nccnc3C(=O)N2c2ccc(Cl)cn2)CC1` (configuration not stated) [Zopiclone], 0.246 ± 0.0053. Same read-out and setting: as for `O=C(O)CCCc1ccc(N(CCCl)CCCl)cc1` [Chlorambucil], the figure is 0.263 ± 0.0054; as for `CCC1(C)CC(=O)NC(=O)C1` [Bemegride], 0.253 ± 0.00095; as for `CCCCCC[C@H]1C(=O)O[C@H](C)[C@H](NC(=O)c2cccc(NC=O)c2O)C(=O)O[C@@H](C)[C@@H]1OC(=O)CC(C)C` [Antimycin A], 0.234 ± 0.0026. Regarding `CC(=O)OCC1=C(C(=O)O)N2C(=O)[C@@H](N)[C@H]2SC1` [Cephalosporanic acid, 7-amino], the growth is 0.269 ± 0.008. On the same count and under the same terms, as for `CC(N)C(O)c1ccccc1` (configuration not stated) [Phenylpropanolamine hydrochloride], the figure is 0.254 ± 0.0066. Same read-out and setting: as for `C[C@]12Cc3c[nH]nc3C[C@@H]1CC[C@@H]1[C@@H]2CC[C@@]2(C)[C@H]1CC[C@]2(C)O` [Stanozolol], the figure is 0.245 ± 0.0053; as for `NC(=O)CN1CCCC1=O` [Piracetam], 0.27 ± 0.0054; as for `O=P1(N(CCCl)CCCl)NCCCO1` (configuration not stated) [Cyclophosphamide], 0.276 ± 0.0047.

Values taken from the supplement of paper PMC9262897, “Low-cost anti-mycobacterial drug discovery using engineered E. coli” (Nature Communications, 2022).
